Compounds with a hit are over-represented: about 12% of the library has one in this group of screens.
CHOP inhibitor: blocks CHOP induction under ER stress. inhibition, % at 10 µM. hit rate 3.8% among 220,000. CHO-K1 CHOP-promoter luciferase, tunicamycin-induced, 15-18 h. AID 2732;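 active = compounds that reduced the stress-induced luciferase reporter signal by more than about 70% of percent inhibition, limit read from the data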
Lmaj promast: Leishmania major promastigote growth inhibition; Leishmania major promastigotes, resazurin fluorescence viability; inhibition, % at 10 µM; hit rate 9% among 200,000; AID 1063; in the data active = inhibition above about 50%;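 also: promastigotes grown with compound for 44 hours at 28 °C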
WT yeast gro inh: growth inhibition of WT yeast, mitochondrial fusion screen | mitochondrial fusion phenotypic screen, WT strain | inhibition, % at 10 µM | hit rate 2.1% among 190,000 | AID 1362; in the data active = inhibition above about 58%; tested in S. cerevisiae
Arbovirus inh: blocks arbovirus infection. arbovirus infection cell-based antiviral screen. inhibition, % at 10 µM. hit rate 0.37% among 200,000. AID 1251; in the data active = inhibition above about 30%
Of the large screens only hits and unclear results are named; the others gave an inactive call.

CCOc1ccc(/C=N/OCC(=O)NCc2ccco2)cc1	none
CCOC(=O)c1cnc(SCc2nc(N)nc(Nc3ccc(C)cc3)n2)nc1N	Arbovirus inh 44
COc1ccc(-c2csc(Nc3ncccc3C)n2)cc1	WT yeast gro inh 76
Cc1ccc(NC(=O)C2CC(=O)N(Cc3ccco3)C2)cc1 (stereo not given)	none (no result: Lmaj promast, WT yeast gro inh, Arbovirus inh)
COCCn1nnnc1CN1CCC(O)(c2cccc(C(F)(F)F)c2)CC1	none
CC(=O)NNC(=O)CCn1nnc(-c2ccc(Cl)cc2)n1	none
Cc1ccc(CN2CCN(/N=C/c3ccc(C)s3)CC2)cc1	Lmaj promast 68
N/C(=N\OC(=O)COc1ccc(Cl)cc1)c1ccc(Cl)cc1	none
O=C(Nc1ccc(Cl)cc1)N1CCN(c2ccc3nnc(-c4ccc(F)cc4)n3n2)CC1	WT yeast gro inh 80
CCC(C)c1ccc2oc(-c3ccc(NC(=O)c4ncn[nH]4)cc3)nc2c1 (stereo not given)	Lmaj promast 65
Cc1ccc(OCCN2CCN(C)CC2)c([N+](=O)[O-])c1	Lmaj promast 95
Cc1cccc(OCC(=O)Nc2cccc3nsnc23)c1	none
COc1ccc(OCC(=O)O/N=C(\N)Cc2ccc(Cl)cc2Cl)cc1	CHOP inhibitor 81
COC(=O)c1ccc(CN2CCN(Cc3ccc(F)cc3)C(CCO)C2)cc1 (stereo not given)	Lmaj promast 59
O=S(=O)(c1ccc(NC(=S)NN=C2CCCCC2)cc1)N1CCOCC1	none
CC(C)(C)c1ccc(C(=O)NN2C(=O)CSC2=S)cc1	none (no result: Lmaj promast, WT yeast gro inh, Arbovirus inh)
COc1ccc(CCC(C)Nc2ccc(F)c(F)c2)cc1 (stereo not given)	none
COc1cc2c(cc1OC)CN(C(=S)Nc1ccc(C)cc1C)CC2	none
O=C(NCc1ccc(Cl)cc1)c1ccccc1Oc1ccccc1	WT yeast gro inh 61
COc1cccc(NC(=O)Nc2cccc(C(=O)O)c2)c1	CHOP inhibitor 75.7
O=C(Nc1ccc(Cl)c(S(=O)(=O)N2CCOCC2)c1)c1ccccc1-c1ccc(C(F)(F)F)cc1	Lmaj promast 99
COc1ccc(NC(=S)Nc2cccc([N+](=O)[O-])c2)cc1	Lmaj promast 87
O=C(N/C(=C\c1cccnc1)C(=O)N1CCOCC1)c1cccc(Br)c1	none
COc1ccc(-c2cc3ccccc3oc2=O)cc1NC(=O)c1ccc(Br)o1	none
O=C(NC(=S)NCCCN1CCOCC1)c1ccc([N+](=O)[O-])cc1	Lmaj promast 53.0
COC(=O)c1sc(NC(=S)NC(=O)c2ccccc2C)nc1C	none
Cc1ccc(C)c(NC(=S)NC(NC(=O)Cc2cccc3ccccc23)C(Cl)(Cl)Cl)c1 (stereo not given)	CHOP inhibitor 79
COc1ccc(NC(=O)c2ccc(-c3nn(C)c(=O)c4ccccc34)cc2)cc1	none
CC(C)c1ccc(S(=O)(=O)/N=C2/C=C(Sc3ncn[nH]3)C(=O)c3ccccc32)cc1	CHOP inhibitor 81, Lmaj promast 99
O=C(c1cccc(OCc2ccccc2)c1)N1CCOCC1	none
COc1ccc(NC(=O)C(OC)c2ccccc2)cc1Cl (stereo not given)	none
Cc1ccc(C(=O)NC2CCS(=O)(=O)C2)cc1S(=O)(=O)N1CCCCCC1 (stereo not given)	none
O=[N+]([O-])c1ccc(NC(=S)NCCc2ccc(F)cc2)cc1	WT yeast gro inh 85.4
Cc1ccc(C(C(=O)NCc2ccco2)N(C(=O)CNC(=O)c2cccs2)c2c(C)cc(C)cc2C)cc1 (stereo not given)	CHOP inhibitor 74
COCCN(C(=O)CNC(=O)c1ccco1)C(C(=O)NC1CCCCC1)c1cccs1 (stereo not given)	none
CCOc1ccc(C(=O)c2ccc([N+](=O)[O-])cc2Cl)cc1	none
Cc1ccccc1OCCCCn1cnc2ccccc21	CHOP inhibitor 72
S=C(c1ccc(N2CCOCC2)cc1)N1CCCCC1	Lmaj promast 81
CCOC(=O)c1c(NC(=O)c2cc(C(C)C)on2)sc(C(C)=O)c1C	CHOP inhibitor 93
O=C(CCCC(=O)N1CCN(c2ccc([N+](=O)[O-])cc2)CC1)c1ccccc1	Lmaj promast 86
COC(=O)Cc1c(C(=O)OC)nnn1-c1cccc(C(F)(F)F)c1	none
Cc1cccc(C(=O)NC(=S)NNC(=O)COc2ccc(Cl)cc2)c1	WT yeast gro inh 64
O=C(Nc1ccccc1)C1=C[C@@H](c2coc3ccccc3c2=O)C[C@@H](OCc2ccc(CO)cc2)O1	none
CCOc1ccc(CN(C)CC(=O)Nc2ccc(N3CCOCC3)cc2)cc1OC	none
COc1cc(OC)nc(Oc2ccccc2C(=O)Oc2ccccc2Cl)n1	WT yeast gro inh 61.5
COc1ccc(CCNC(=O)Cn2c(=O)n(-c3ccc(C)c(F)c3)c(=O)c3sccc32)cc1OC	none
CCc1cc(C(=O)Cc2ccc(F)cc2)c(O)cc1O	none
CCOC(=O)c1cc(CC)sc1/N=C/c1c(O)ccc2ccccc12	Lmaj promast 63.5
C[C@]1(C(=O)NCCCNc2ncc(C(F)(F)F)cc2Cl)C=C[C@@H](Cc2ccccc2)N1C(=O)c1ccccc1	WT yeast gro inh 75.0
COc1ccc(CNC(=O)Cn2nc(C(F)(F)F)c3c2CCC3)cc1	none
CC(C)[C@@H](C(=O)N1CCN(C(=O)OC(C)(C)C)CC1)n1cc(CCO)nn1	none
COc1ccc(NC(=O)C(Sc2nnc(-c3ccncc3)n2-c2ccccc2C)c2ccccc2)cc1Cl (stereo not given)	Lmaj promast 99
S=C(NCCSCc1ccc(Cl)cc1)Nc1ccccc1	CHOP inhibitor 80, WT yeast gro inh 79
COc1cc(/C=N/NC(N)=S)ccc1OCc1ccc(C)cc1	Lmaj promast 100
Fc1ccc(CSc2nc3ncc(Br)cc3[nH]2)cc1	CHOP inhibitor 74
Cc1cc(C)c(S(C)(=O)=O)c(Oc2ccccc2C)n1	none
CCCCn1cnc2c(c1=O)c1nc3ccccc3nc1n2Cc1ccc2c(c1)OCO2	none (no result: Lmaj promast, WT yeast gro inh, Arbovirus inh)
COc1cccc(C(=O)Nc2cccc(C(=O)NCC(C)C)c2)c1	Lmaj promast 63.6
CC(C)(C)[C@@H]1C=C(C(=O)N2CCN(Cc3ccccc3)CC2)O[C@H](OCc2ccc(CO)cc2)C1	WT yeast gro inh 70
CN(C)C(=S)Nc1ccc2ccccc2c1	none
CCC1(c2ccc(Cl)cc2)NC(=S)N(c2ccccc2)N1 (stereo not given)	none
CCOc1ccc(NC(=S)N(CCOC)C(C)c2cccnc2)cc1 (stereo not given)	Lmaj promast 73
Cc1ccccc1-n1c(C)nnc1SCc1cc(=O)oc2ccc3ccccc3c12	none
CCOC(=O)C1CCCN(Cc2nc(C3CC3)no2)C1 (stereo not given)	none (no result: Lmaj promast, WT yeast gro inh, Arbovirus inh)
CN(C)/C=C/C(=O)c1ccc(Cl)c([N+](=O)[O-])c1	none
Brc1ccc(-c2nnc(-c3ccccc3)c(N3CCSCC3)n2)cc1	WT yeast gro inh 63.3
CCc1cc(C(=O)c2ccc(OC)cc2)c(NC(=O)CC(C)(C)CC(=O)O)s1	none (no result: Lmaj promast, WT yeast gro inh, Arbovirus inh)
OCCC1CN(Cc2ccc3nsnc3c2)CCN1CCc1ccccc1 (stereo not given)	Lmaj promast 84
N#Cc1nc(COc2ccc(-c3ccccc3)cc2)oc1NCCCN1CCOCC1	Lmaj promast 64, WT yeast gro inh 77
CCC(C)(C)n1nnnc1CN(Cc1cc2cc(OC)ccc2[nH]c1=O)C1CCCC1	Lmaj promast 98
CCOC(=O)C1CCCN(Cc2c(Cl)cccc2Cl)C1 (stereo not given)	CHOP inhibitor 71
O=C1O/C(=C/Br)CCC1c1cccc2ccccc12 (stereo not given)	none (no result: Lmaj promast, WT yeast gro inh, Arbovirus inh)
N=c1sccn1CC(=O)Nc1cc(S(=O)(=O)N2CCCCC2)ccc1Cl	none (no result: Lmaj promast, WT yeast gro inh, Arbovirus inh)
